PubChem BioAssay (Tox21)
Inconclusive results are not listed. Calls of active or inactive are those of the source. The call rests on the fitted dose curve; in most records, active means well fitted curve in the direction sought with a large enough effect in the repeat runs; inconclusive means weak or mixed curves; inactive means no such curve, though single readings can be large; an effect the other way counts as inactive or inconclusive.

Experiments:
[1] = qHTS RealTime-Glo MT Cell Viability Assay in HEK293 cells - 16 hour (AID 1224872); further: nearly all actives have a fitted effect of over 50% in size; further: potency means the concentration at half of the fitted maximal effect
Procedure, shortened: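 Cells + reagent dispensed (600 cells/well, HEK293) → 5 h at 37 C/5% CO2 → 23 nL compound in DMSO pinned → 40 h at 37 C → luminescence read at 0, 8, 16, 24, 32, 40 h.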

[2] = qHTS RealTime-Glo MT Cell Viability Assay in HepG2 cells - 8 hour (AID 1224873); further: nearly all actives have a fitted effect of over 55% in size
Procedure, shortened: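 HepG2 cells mixed with RealTime-Glo MT reagents (NanoLuc plus cell-permeant prosubstrate) were seeded at 600 cells/well, incubated 5 h at 37 C/5% CO2, then pinned with compounds in DMSO; nonlytic luminescence tracked viability during 40 h treatment.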

[3] = qHTS RealTime-Glo MT Cell Viability Assay in HEK293 cells - 40 hour (AID 1224874); details: RealTime-Glo luminescence; max response: stronger effect = lower value; further: nearly all actives have a fitted effect of over 50% in size; further: potency means the concentration at half of the fitted maximal effect
Procedure, shortened: (§1)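 Viable HEK293 cells reduce a cell-permeant prosubstrate; the product diffuses out and is consumed by NanoLuc in the medium to give light. Compounds went in after a 5 h incubation and plates were read over the treatment course.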

[4] = A CellTox Green Cytotoxicity Assay to monitor cytotoxicity in HEK293 cells - 24 hour (AID 1224875); further: series mostly up to about 77 µM; nearly all actives have a fitted effect of over 45% in size
Procedure, shortened: (§2)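 Fluorescence intensity, read at 0, 8, 16, 24, 32 and 40 h of compound treatment, reflected dye binding to DNA of dead HEK293 cells; compounds (23 nL, DMSO) were added 5 h after plating cells with reagent.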

[5] = qHTS RealTime-Glo MT Cell Viability Assay in HepG2 cells - 32 hour (AID 1224877); further: nearly all actives have a fitted effect of over 55% in size
Procedure, shortened: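 Real-time, nonlytic viability: 600 HepG2 cells/well mixed with NanoLuc enzyme plus prosubstrate; 5 h settle, compound (DMSO) added by pintool; luminescence monitored over 40 h at 37 C.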

[6] = A CellTox Green Cytotoxicity Assay to monitor cytotoxicity in HepG2 cells - 40 hour (AID 1224879); further: nearly all actives have a fitted effect of over 40% in size
Procedure, shortened: (§3)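 Using 1536-well format, dye-containing HepG2 suspension was seeded, allowed 5 h at 37 C/5% CO2, dosed by pintool with compounds, positive and negative controls, and imaged for fluorescence across 40 h.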

[7] = qHTS RealTime-Glo MT Cell Viability Assay in HEK293 cells - 0 hour (AID 1224880); further: top concentration of the series differs between compounds; nearly all actives have a fitted effect of over 45% in size
Procedure, shortened: as §1

[8] = A CellTox Green Cytotoxicity Assay to monitor cytotoxicity in HEK293 cells - 32 hour (AID 1224881); further: nearly all actives have a fitted effect of over 40% in size
Procedure, shortened: as §2

[9] = A CellTox Green Cytotoxicity Assay to monitor cytotoxicity in HepG2 cells - 16 hour (AID 1224876); further: nearly all actives have a fitted effect of over 45% in size
Procedure, shortened: as §3

[10] = A CellTox Green Cytotoxicity Assay to monitor cytotoxicity in HepG2 cells - 24 hour (AID 1224878); further: nearly all actives have a fitted effect of over 45% in size
Procedure, shortened: as §3
On the % scale 0 is the no-effect control and ±100 the full control effect.

Cn1c(=O)c2c(ncn2CC(O)CO)n(C)c1=O (stereo not given)
inactive: Potency [1] | Potency [2] | max response [3] 2.79% | Potency [4] | Potency [5] | Potency [6] | Potency [7] | Potency [8]

c1ccc(-c2nc[nH]c2-c2ccccc2)cc1
inactive: Potency [1] | Potency [2] | max response [3] -25% | Potency [4] | Potency [5] | Potency [7] | Potency [8]

Cc1cccc(C(C)(C)C)c1O
inactive: Potency [1] | Potency [2] | max response [3] -2.49% | Potency [9] | Potency [5] | Potency [10] | Potency [7]

Cc1cccc(OCCOc2cccc(C)c2)c1
inactive: Potency [1] | Potency [2] | max response [3] -15.5% | Potency [4] | Potency [5] | Potency [7] | Potency [8]

COC(=O)CSc1cc(N=c2sc(=O)n3n2CCCC3)c(F)cc1Cl
inactive: Potency [1] | Potency [2] | max response [3] 3.98% | Potency [9] | Potency [5] | Potency [10] | Potency [6] | Potency [7] | Potency [8]

CC[C@H](C)[C@H](N)C(=O)O
inactive: Potency [1] | Potency [2] | max response [3] -1.16% | Potency [4] | Potency [5] | Potency [10] | Potency [8]

CC1=CCC(C(C)C)C=C1 (stereo not given)
inactive: Potency [1] | Potency [2] | Potency [4] | Potency [9] | Potency [5] | Potency [10] | Potency [7] | Potency [8]

CNCC[C@@H](Oc1ccccc1C)c1ccccc1
inactive: Potency [1] | Potency [2] | max response [3] -5.29% | Potency [4] | Potency [5] | Potency [10] | Potency [6] | Potency [8]

C=CC(C)(CCC=C(C)C)OC(=O)c1ccccc1 (stereo not given)
inactive: Potency [1] | Potency [2] | max response [3] -13.6% | Potency [5] | Potency [10] | Potency [6] | Potency [7]

CC(=O)CC(=O)c1ccccc1
inactive: Potency [1] | Potency [2] | Potency [4] | Potency [9] | Potency [5] | Potency [10] | Potency [6] | Potency [8]

CC(C)(C)c1cc(O)c(C(C)(C)C)cc1O
inactive: Potency [2] | Potency [4] | Potency [5] | Potency [6] | Potency [7] | Potency [8]
active: Potency [1] 17.4 µM | Potency [3] 30.9 µM

O=C(O)C(c1ccc(Cl)cc1)c1ccc(Cl)cc1
inactive: Potency [1] | Potency [2] | max response [3] -1.91% | Potency [4] | Potency [5] | Potency [10] | Potency [7] | Potency [8]

O=C1Nc2cc(Cl)ccc2Oc2ccccc21
inactive: Potency [1] | Potency [2] | max response [3] 5.17% | Potency [4] | Potency [10] | Potency [6] | Potency [7] | Potency [8]
